Hits are enriched below; roughly 2.2% of the tested compounds scored in any of these assays.
APP transl inh = APP translation inhibition | SH-SY5Y APP 5'UTR-luciferase reporter, luminescence | 190,000 tested, 0.82% active | inhibition, % at 2 µM;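 active = inhibition above a set limit, derived from the sample mean plus 3 SD, cut at about 45% in these data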
IEC-6 tox = IEC-6 cytotoxicity, counter-screen for KLF5 inhibitors; inhibition, % at 5 µM; 290,000 tested, 0.78% active; luminescence viability; in the data active = inhibition above about 22%;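 also: 0% = plate median of test compound wells and 100% = cytotoxic reference compound wells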
BaF3 parental = counter-screen for JAK2V617F inhibitors: parental Ba/F3 viability inhibitors. AID 1486. CellTiter-Glo ATP luminescence. 220,000 tested, 1.1% active. inhibition, % at 5.6 µM;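 active = inhibition above a per-campaign cutoff, the mean inhibition of all tested compounds plus 3 SD, cut at about 27% in these data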;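 also: 0% = DMSO wells and 100% = JAK Inhibitor I control wells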
KLF5 inh = kruppel-like factor 5 inhibition | 290,000 tested, 0.23% active | inhibition, % at 5 µM | DLD-1 KLF5 promoter-luciferase reporter, luminescence | AID 1700;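 active = inhibition above a per-plate limit of that plate's mean compound inhibition plus 3 SD, cut at about 60% in these data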;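 also: 0% = DMSO wells and 100% = LY294002 at 200 µM; higher means less KLF5 promoter-driven luciferase light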
aSyn UTR inh = MLPCN primary screen, SNCA 5' untranslated region; alpha-synuclein 5'UTR reporter, inhibitor activity; inhibition, % (tested at 7.5 µM); 300,000 tested, 0.82% active; in the data active = inhibition above about 60%;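 also: H4 neuroglioblastoma cells stably carrying SNCA 5'UTR luciferase fusion; 0% = DMSO wells and 100% = positive control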
Ba/F3 V617F tox = loss of viability in JAK2V617F-driven Ba/F3 cells | Ba/F3 EpoR-JAK2V617F viability, ATP luminescence | inhibition, % at 5.6 µM | 220,000 tested, 1.1% active | AID 1446;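 active = inhibition above the campaign mean plus 3 SD over all tested compounds, cut at about 24% in these data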;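 also: cytokine-independent growth of Ba/F3 cells driven by EpoR plus mutant JAK2; 0% = DMSO-treated cells and 100% = JAK inhibitor I control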
The depositor's hits bear a star.

For CCOc1cccc(/C=N/Nc2ccc(S(=O)(=O)N(CC)CC)cn2)c1O the results were APP transl inh 82.9*, IEC-6 tox 3.9, BaF3 parental 2.0, KLF5 inh 17.7, aSyn UTR inh 88.2* and Ba/F3 V617F tox -2.6.
`O=C(N/N=C/c1ccc([N+](=O)[O-])o1)c1cc2ccccc2o1` gave IEC-6 tox -11.5, BaF3 parental -1.6, KLF5 inh -0.5, aSyn UTR inh 65.8* and Ba/F3 V617F tox 2.1.
For Nc1nnn(CC(=O)N/N=C/c2cccc3ccccc23)n1 the results were APP transl inh 62.3*, IEC-6 tox 6.9, BaF3 parental 8.8, KLF5 inh -3.4, aSyn UTR inh -4.1 and Ba/F3 V617F tox 8.8.
Cc1ccc(S(=O)(=O)N(C)C)cc1NC(=O)CSc1nncs1 was read as aSyn UTR inh -4.3.
`CCCCOc1ccc(C(=O)OCC(=O)N2CCOCC2)cc1` gave IEC-6 tox -1.5, KLF5 inh 1.0 and aSyn UTR inh -1.4.
`CCCCCC(=O)N/N=C(\C)c1ccccn1` gave APP transl inh -2.0, IEC-6 tox 0.3, BaF3 parental 6.8, KLF5 inh -19.8, aSyn UTR inh 66.6* and Ba/F3 V617F tox -1.4.
Screening Cc1cccc(OCC(O)CN2CCNCC2)c1 (configuration not stated) returned IEC-6 tox -5.9, KLF5 inh -42.4 and aSyn UTR inh -7.5.
CC(C)Cn1c(/C=N/Nc2nc3ccccc3[nH]2)nc2ccccc21 was read as APP transl inh 71.3*, IEC-6 tox -8.4, BaF3 parental 3.0, KLF5 inh -32.1, aSyn UTR inh -337.1 and Ba/F3 V617F tox 1.2.
`COC(=O)c1cc(C(=O)OCC(=O)NC(=O)c2ccccc2)cc([N+](=O)[O-])c1` gave aSyn UTR inh 3.5.
CCC(=O)Nc1cc(-c2nn(C)c(=O)c3ccccc23)ccc1N1CCOCC1 was read as APP transl inh -7.1, IEC-6 tox 3.7, BaF3 parental 1.9, KLF5 inh 10.6, aSyn UTR inh 12.0 and Ba/F3 V617F tox -3.9.
For COc1ccc(-c2c/c(=N\c3nc(-c4ccccc4)c(C)s3)c3ccccc3o2)cc1O the results were APP transl inh -0.8, IEC-6 tox -5.1, BaF3 parental 0.4, KLF5 inh 4.5, aSyn UTR inh 75.3* and Ba/F3 V617F tox -6.9.
`O=C(O)c1cn(-c2ccccc2)nc1C(=O)O` gave APP transl inh -9.1, IEC-6 tox 3.3, BaF3 parental 8.2, KLF5 inh -17.1, aSyn UTR inh 17.4 and Ba/F3 V617F tox 2.4.
`CCCC[n+]1ccn(C2=C([O-])c3ccccc3C(=O)/C2=N\S(=O)(=O)c2ccc(Cl)cc2)c1` gave IEC-6 tox 4.6, BaF3 parental -1.2, KLF5 inh -34.2, aSyn UTR inh 66.0* and Ba/F3 V617F tox 5.3.
Screening COc1ccccc1C(C)NC(=O)c1ccccc1SCC(=O)N1CCCC1 (configuration not stated) returned aSyn UTR inh 6.9.
For COc1ccc(C(=O)/C=C2\NCCc3cc(OC)c(OC)cc32)cc1OC the results were IEC-6 tox 3.6, KLF5 inh -31.0 and aSyn UTR inh 64.1*.
`O=C(COC(=O)c1ccccc1C(=O)c1ccc(Cl)c([N+](=O)[O-])c1)NC1CC1` gave APP transl inh 48.4*, IEC-6 tox -6.7, BaF3 parental -5.1, KLF5 inh -10.1, aSyn UTR inh -23.5 and Ba/F3 V617F tox -1.5.
CCOC(=O)C1(CCOc2ccccc2)CCN(Cc2ccc(O)c(OC)c2)CC1 was read as IEC-6 tox -0.9, KLF5 inh -2.1 and aSyn UTR inh -37.6.
Screening Cn1c(N2CCOCC2)c(/C=N/OC(=O)c2ccc(F)cc2)c2ccccc21 returned APP transl inh 39.5, IEC-6 tox -1.4, BaF3 parental 0.5, KLF5 inh -32.0, aSyn UTR inh 72.7* and Ba/F3 V617F tox 2.7.
CC1CCc2nc(NC(=O)C3CC3)sc2C1 (configuration not stated) was read as APP transl inh -21.4, IEC-6 tox 2.5, BaF3 parental 3.7, KLF5 inh -63.0, aSyn UTR inh -137.8 and Ba/F3 V617F tox -3.7.
Screening O=C(CNC(=O)c1cccc(F)c1)N/N=C/c1cc(Br)ccc1OC(=O)/C=C/c1ccco1 returned APP transl inh 52.5*, IEC-6 tox 8.7, BaF3 parental 6.1, KLF5 inh -3.4, aSyn UTR inh 57.5 and Ba/F3 V617F tox -0.6.
`C=CCn1c(C)cc(C2=NNC(=NC(C)(C)C)SC2)c1C` gave APP transl inh -127.6, IEC-6 tox 0.6, BaF3 parental -0.2, KLF5 inh -27.2, aSyn UTR inh 89.4* and Ba/F3 V617F tox 1.9.
For COc1cc2c(cc1OC)CN(C(=O)/C=C/c1ccc([N+](=O)[O-])cc1)CC2 the results were IEC-6 tox -1.8, KLF5 inh -16.9 and aSyn UTR inh 3.5.
For Cc1ccc2c(c1)S/C(=C/c1ccc[n+](C)c1)N2CCO the results were APP transl inh -6.5, IEC-6 tox 0.5, BaF3 parental 70.9*, KLF5 inh 5.1, aSyn UTR inh -7.2 and Ba/F3 V617F tox 88.3*.
`COc1cccc(-c2cc(=O)c3cc(NC(=O)c4ccccc4)ccc3[nH]2)c1` gave APP transl inh 86.8*, IEC-6 tox 4.8, BaF3 parental 5.2, KLF5 inh -13.7, aSyn UTR inh 81.8* and Ba/F3 V617F tox -2.2.
Cc1ccc(-c2ccnc3c(Cl)c(C)nn23)cc1 was read as IEC-6 tox 16.7, KLF5 inh -24.1 and aSyn UTR inh 68.7*.
For COc1ccc(OC)c(Nc2cc(C)nc3ccccc23)c1 the results were APP transl inh -2.4, IEC-6 tox 4.9, BaF3 parental 0.3, KLF5 inh -10.2, aSyn UTR inh 15.8 and Ba/F3 V617F tox 1.4.
For CCOc1ccc(N(C(=O)Nc2ccccc2)C2=NCCC2)cc1 the results were APP transl inh -20.4, IEC-6 tox 1.1, BaF3 parental 3.0, KLF5 inh -16.2, aSyn UTR inh -4.2 and Ba/F3 V617F tox -2.7.
`COc1ccc(-c2c[n+](CC(=O)c3cccs3)c3n2CCC3)cc1` gave IEC-6 tox 2.0, BaF3 parental 29.0*, KLF5 inh -8.0, aSyn UTR inh -10.7 and Ba/F3 V617F tox 18.8.
For COc1ccccc1N1CCN(S(=O)(=O)CCNC(=O)C2CC2)CC1 the results were aSyn UTR inh -1.1.
For Cc1cccc(Nc2nc(-c3ccc(O)cc3O)cs2)n1 the results were IEC-6 tox 3.5, KLF5 inh -131.3 and aSyn UTR inh -125.9.
For O=C(NC1CCCCC1)C(c1cccnc1)N(CCc1ccccc1)C(=O)Cc1cccs1 (configuration not stated) the results were APP transl inh -4.2, IEC-6 tox 2.7, BaF3 parental -0.5, KLF5 inh -1.0, aSyn UTR inh -8.4 and Ba/F3 V617F tox -0.6.
`O=c1[nH]cc(F)c(=O)[nH]1` gave APP transl inh 6.0, IEC-6 tox 86.4*, BaF3 parental 82.7*, KLF5 inh 45.8, aSyn UTR inh -31.4 and Ba/F3 V617F tox 86.1*.

Source: PubChem BioAssay (several laboratories)
